Reference: the supplement of paper PMC6555819

What was measured:
Experiment in all cases: PBM binding z-score (relative to random genomic background probes); higher = stronger binding; sequences stand for … in GC…GCGATTGACAGCGTAGAATGAAGG
[1] = test system: FXR:RXRa (NR concentration 270 nM, RXRa partner concentration 90 nM)
In short: (§1)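 Binding buffer was PBS pH 7.4 with 2% milk, 0.02% Triton X-100, 1 mM DTT, 0.2 mg/mL BSA and 0.4 mg/ml salmon testes DNA. In it, ligand-free nuclear receptor dimers were incubated 1 h on custom Agilent 4×180K protein-binding microarrays carrying double-stranded probes. Antibodies against each partner (one per run) detected binding, and z-scores were calculated against random background probes after regression normalization of scanned fluorescence.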

[2] = test system: LXRa:RXRa (NR concentration 270 nM, RXRa partner concentration 90 nM)
In short: as §1

[3] = test system: LXRa homodimer (NR concentration 270 nM)
In short: as §1

[4] = test system: LXRb:RXRa (NR concentration 270 nM, RXRa partner concentration 90 nM)
In short: as §1

[5] = test system: LXRb homodimer (NR concentration 270 nM)
In short: as §1

[6] = test system: PPARa:RXRa (NR concentration 270 nM, RXRa partner concentration 90 nM)
In short: as §1

[7] = test system: PPARg:RXRa (NR concentration 180 nM, RXRa partner concentration 90 nM)
In short: as §1

[8] = test system: PPARg:RXRa 270nM:90nM, anti-RXR (NR concentration 270 nM, RXRa partner concentration 90 nM)
In short: as §1

[9] = test system: PPARg:RXRa 30nM:10nM, anti-RXR (NR concentration 30 nM, RXRa partner concentration 10 nM)
In short: as §1

[10] = test system: PPARg:RXRa 90nM:30nM, anti-RXR (NR concentration 90 nM, RXRa partner concentration 30 nM)
In short: as §1

[11] = test system: PPARg:RXRa DBDmut IVT, anti-RXR (DBD mutation: RXRa K156A/R161A, NR concentration 270 nM, RXRa partner concentration 90 nM)
In short: as §1

[12] = test system: PPARg:RXRa IVT, anti-PPARg (NR concentration 270 nM, RXRa partner concentration 90 nM)
In short: as §1

[13] = test system: PPARg DBDmut:RXRa IVT, anti-PPARg (DBD mutation: PPARg1 K132A/R137A, NR concentration 270 nM, RXRa partner concentration 90 nM)
In short: as §1

[14] = test system: PPARg DBDmut IVT, anti-PPARg (DBD mutation: PPARg1 K132A/R137A, NR concentration 270 nM)
In short: as §1

[15] = test system: PPARg homodimer (NR concentration 180 nM)
In short: as §1

[16] = test system: PXR:RXRa (NR concentration 270 nM, RXRa partner concentration 90 nM)
In short: as §1

[17] = test system: PXR homodimer (NR concentration 270 nM)
In short: as §1

[18] = test system: RARa:RXR (NR concentration 270 nM, RXRa partner concentration 90 nM)
In short: as §1

[19] = test system: RARa homodimer (NR concentration 270 nM)
In short: as §1

[20] = test system: RARb:RXRa (NR concentration 270 nM, RXRa partner concentration 90 nM)
In short: as §1

Sequence	PBM binding z-score [1]	PBM binding z-score [2]	PBM binding z-score [3]	PBM binding z-score [4]	PBM binding z-score [5]	PBM binding z-score [6]	PBM binding z-score [7]	PBM binding z-score [8]	PBM binding z-score [9]	PBM binding z-score [10]	PBM binding z-score [11]	PBM binding z-score [12]	PBM binding z-score [13]	PBM binding z-score [14]	PBM binding z-score [15]	PBM binding z-score [16]	PBM binding z-score [17]	PBM binding z-score [18]	PBM binding z-score [19]	PBM binding z-score [20]
TCTAGTTGGTCACGGAGGTCACAGACGACGGGTA	3.38	3.46	1.88	3.32	0.321	4.34	3.91	4.32	3.41	3.8	2.62	4.51	0.854	1.64	3.09	4.61	0.763	4.83	1.36	3.96
TCTTGGAGATCAAGCAGGTTAAGAAAGCCTGAGT	0.463	0.405	-0.249	0.297	-0.658	1.09	-0.253	1.39	2.35	1.84	1.33	-0.158	-0.0417	-0.978	-0.522	0.538	0.0928	0.684	-0.244	0.272
ATATCTAGGTAACAAGTTCAGTGAAAGAGAGGAC	0.903	1.07	0.574	0.857	0.917	3.32	5.22	4.43	2.41	4.16	6.96	6.85	2.71	2.4	1.51	1.64	1.49	0.979	1.72	1.58
CTCGCAAGGTCGGTTGAGGTGAGTATACGGATAA	0.755	0.469	-0.26	0.374	-0.72	1.3	-0.0433	0.131	-0.357	-0.159	-0.323	0.241	-0.57	-0.227	-0.181	1.73	-0.0452	1.19	-0.537	1.77
CGAACTAGGTCCGAACAGGACAGTGAAGGATGAT	-0.542	-0.905	-0.619	-1	-0.811	-1.03	0.576	-0.558	-0.414	-0.784	1.53	0.592	-1.02	-0.172	-1.32	-0.715	-0.581	-0.746	-0.281	-0.345
TCTTGTAGATCGGCAGGTTAAGAAAGCTGGCCAA	0.24	0.472	-0.48	0.25	-0.432	0.736	-0.656	1.28	2.42	2.02	1.25	0.377	-0.018	-0.268	0.0916	0.349	-0.293	0.55	-0.734	0.257
CAAAGTAGGTCACAGAGGTCAAAGTCCGTGCGTA	7.06	6.7	7.7	6.5	2.52	6.75	10.4	8.33	7.56	8.58	8.54	8.94	1.99	2.62	4.88	6.71	10.8	7.4	2.67	5.14
AATACAGGGTCATCGTAGACCAGAGTACGCACAG	7.48	5.86	2.19	4.4	1.2	5.84	6.79	6.17	2.73	4.84	3.19	4.37	1.62	0.874	2.94	4.27	0.967	5.09	1.49	4.3
ATCTCTAGGTAAAGATAGTTCTGTGAATGCAAAT	0.34	0.239	-0.054	0.231	0.796	0.344	0.505	0.243	0.378	0.389	2.5	1.5	0.815	1.19	0.736	0.067	0.184	0.347	0.978	0.117
TCTTGTAGATCAAGCAGGTTAATAAAGCCTGAGT	0.189	0.118	-0.263	0.262	-0.449	0.639	-0.267	0.922	2.43	1.6	1.48	0.498	-0.163	0.466	0.27	0.447	0.326	0.406	0.125	-0.0389
TCTTGTAGATCAAGCAGGTTAAGATAGCCTGAGT	0.371	0.507	-0.257	0.188	-0.36	0.829	-0.193	1.27	2.75	2.18	1.74	0.733	0.115	0.351	0.386	0.406	-0.159	0.668	-0.0619	0.309
TCTCGGAGGACACCAAGGTCAGAGCTTTCCAGAG	1.66	1.05	0.191	1.09	-0.834	1.86	0.127	1.65	2.01	1.76	1.32	1.11	-0.509	-0.885	1.73	2.54	2.65	2.17	-0.289	3.27
GGAACGAGGGCCTTCGAGTTGATAGCATGGCGAT	-0.344	-0.805	-0.648	-0.91	-1.22	-0.579	0.209	-0.359	-0.539	-0.758	0.104	-0.566	-0.653	-1.28	-1.03	-0.313	-0.534	-0.659	-0.765	-0.306
CGAACAAGGGCATGAGTTGATAGCAAATGCCGAT	-0.0162	0.00346	-0.221	-0.134	-0.495	0.425	0.963	0.765	0.259	0.196	1.66	0.813	-0.522	-0.153	0.0917	-0.0332	-0.184	-0.0493	0.0122	2.02
